From PMC4336329 (PLoS ONE, 2015)
About 14,000 (4.5%) of roughly 310,000 compounds showed an effect of 50% or more. Effects have a minus sign here. The list comes from a sample in which strong results are over-represented; it also holds similar structures and randomly drawn compounds.

target: human ether-à-go-go-related gene (hERG) potassium channel (human, UniProt Q12809); experiment: primary screen, population patch clamp on CHO cells stably expressing hERG; higher = less effect of the substance
Sequence (Q12809 whole entry, looked up): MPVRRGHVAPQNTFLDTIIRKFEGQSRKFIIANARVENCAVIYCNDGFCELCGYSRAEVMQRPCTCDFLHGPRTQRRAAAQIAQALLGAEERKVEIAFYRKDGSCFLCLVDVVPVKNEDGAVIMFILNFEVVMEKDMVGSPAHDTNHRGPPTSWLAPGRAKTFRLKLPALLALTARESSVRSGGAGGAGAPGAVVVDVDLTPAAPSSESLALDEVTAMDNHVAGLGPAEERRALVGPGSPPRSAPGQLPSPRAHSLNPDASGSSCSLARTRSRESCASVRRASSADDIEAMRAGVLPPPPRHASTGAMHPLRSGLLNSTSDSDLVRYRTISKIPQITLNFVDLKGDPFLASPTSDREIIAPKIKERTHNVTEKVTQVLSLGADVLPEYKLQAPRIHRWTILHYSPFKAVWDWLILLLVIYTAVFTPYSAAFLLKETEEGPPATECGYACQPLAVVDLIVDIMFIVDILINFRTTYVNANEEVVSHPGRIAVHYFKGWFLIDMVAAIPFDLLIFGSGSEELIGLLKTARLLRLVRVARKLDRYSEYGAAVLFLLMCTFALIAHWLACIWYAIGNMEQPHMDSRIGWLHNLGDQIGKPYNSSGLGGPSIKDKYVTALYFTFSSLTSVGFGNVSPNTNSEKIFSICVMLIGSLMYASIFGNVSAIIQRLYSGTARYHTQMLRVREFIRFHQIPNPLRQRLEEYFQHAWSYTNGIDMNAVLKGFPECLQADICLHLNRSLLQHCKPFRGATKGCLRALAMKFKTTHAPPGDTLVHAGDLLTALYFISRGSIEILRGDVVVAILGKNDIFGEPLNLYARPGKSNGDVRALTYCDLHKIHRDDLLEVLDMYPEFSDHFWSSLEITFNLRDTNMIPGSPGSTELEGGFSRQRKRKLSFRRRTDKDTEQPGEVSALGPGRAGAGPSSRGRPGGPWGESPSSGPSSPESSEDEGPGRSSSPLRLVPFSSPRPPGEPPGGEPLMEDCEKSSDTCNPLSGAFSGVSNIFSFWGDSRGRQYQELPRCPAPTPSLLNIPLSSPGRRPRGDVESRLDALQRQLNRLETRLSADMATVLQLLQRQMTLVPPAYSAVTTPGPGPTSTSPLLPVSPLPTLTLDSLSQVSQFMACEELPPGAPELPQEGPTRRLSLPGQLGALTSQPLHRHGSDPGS
Description: Briefly, Chinese hamster ovary (CHO) cells stably expressing the hERG channel were dislodged from tissue culture flasks and dispensed into PPC plates. […] During the recording, background leak currents were estimated by a 100 ms step to -80 mV from an initial holding potential of -70 mV and subtracted from the subsequent current measurement. The campaign was conducted in two phases using slight differences in recording protocol. In the first phase, the initial voltage pulse used a 100 ms step to -30 mV from a holding potential of -70 mV, a 2 s conditioning step to +25 mV, and a 2 s test step to -30 mV. During the second phase of the screen, the potential during the conditioning step was raised to +45 mV. In both phases of the campaign, a secondary voltage pulse was applied using the same parameters as the second phase initial pulse. The initial and secondary pulses were applied in the absence of compound, and upon application of 1 μM and 10 μM test concentrations. […]
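Also: peak tail current of the secondary pulse compared with the same well before compound.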

Row | Compound | hERG current change (%, negative = inhibition) at 10uM
1 | CC1CC(Nc2ccccc2)=CC(=O)O1 (stereo not drawn) | 24.7%
2 | COc1cccc(N2C(=O)/C(=C/c3ccc(C)o3)C(=O)NC2=S)c1 | 15%
3 | C/C(=N\NC(=S)NCC(C)(C)C)c1cc(F)cc(F)c1O | 17.2%
4 | COC(=O)C1=C(O)/C(=C\c2ccc(CNC(=O)C(=O)Nc3ccc(C)c(C)c3)o2)N=C1C | -17.8%
5 | CCC(C)(C)NC(=O)CN(Cc1ccc(OC)cc1)C(=O)CCC(=O)Nc1nccs1 | -4.32%
6 | COc1ccccc1CC(=O)N1CCC(n2nccc2NC(=O)C2CCOC2)CC1 (stereo not drawn) | 4.83%
7 | COc1ccc(Br)cc1/C=N/NC(=O)CN1CCCCC1 | -4.99%
8 | CCOC(=O)COc1ccc(Oc2nc(C)cc(OC)n2)nn1 | -7.8%
9 | CCOc1ccc(Br)cc1S(=O)(=O)Nc1ccc(C(=O)OCC(=O)N(C)c2ccccc2)cc1 | 12.7%
10 | Cc1cccc(N=C2NC(=O)/C(=C/c3cccs3)S2)c1 | 11.9%
11 | O=C(Cn1cc2c(n1)CCCCC2)NCc1ccccn1 | -2.69%
12 | Cc1ccc(NC(=O)CN2C(=O)NC3(CCCc4ccccc43)C2=O)c([N+](=O)[O-])c1 (stereo not drawn) | -75.6%
13 | CCN(CCCNC(=O)C1CCC(=O)N1C1CCCC1)c1cccc(C)c1 (stereo not drawn) | -2.31%
14 | CCCC[C@@H](CNC)NC[C@H](Cc1ccc(O)cc1)NCCc1ccc(OCC)cc1 | -53.7%
15 | CCOC(=O)C1CCCN(C(=O)CN(c2ccc(OC)cc2)S(=O)(=O)c2c(C)noc2C)C1 (stereo not drawn) | -4.08%
16 | Cc1cc(Cn2ccnc2)c(C)c([N+](=O)[O-])c1Cn1ccnc1 | -7.19%
17 | COC(=O)c1cc(=O)nc2scc(C)n12 | -23.1%
18 | Cc1cccc(-c2nn(-c3ccccc3)cc2C(=O)N2CCN(C3CCS(=O)(=O)C3)CC2)c1 (stereo not drawn) | -36.6%
19 | CN(Cc1ccccc1)C(=O)c1ccc(Cl)c([N+](=O)[O-])c1 | -53.5%
20 | CCCN(CC(=O)Nc1ccccc1C)C(=O)c1ccc(N2CCCCC2)c([N+](=O)[O-])c1 | -43.7%
21 | CCOc1cc(C(=O)N2CCC3(CC2)OCCO3)cc(OCC)c1OCC | -12.5%

Row | Compound | hERG current change (%, negative = inhibition) at 10uM
22 | CC(=O)NCC(=O)N1CCCC(C(=O)c2ccc(-c3ccccc3)c(F)c2)C1 (stereo not drawn) | -25.1%
23 | Cc1cc(C)cc(-n2c3nc4ccccc4nc3c3c(=O)n(Cc4ccco4)cnc32)c1 | 6.26%
24 | COc1cccc(N2CCN(S(=O)(=O)c3cccc4nsnc34)CC2)c1 | -10.6%
25 | COc1ccccc1NC(=S)N/N=C1\CC(C)(C)Oc2ccc(O)cc21 | 0.968%
26 | CSc1ccc(S(=O)(=O)N2CCC(C(=O)N3CCOCC3)CC2)cc1 | 2.57%
27 | CN(C)c1cccc(NC(=O)c2ccco2)c1 | -73.3%
28 | CNC(=O)c1c(C)nn(-c2ccc(F)c(Cl)c2)c1-c1cc(C)on1 | 4.71%
29 | Cc1cc2nc3n(c2cc1C)CC1CC(C(=O)NCCC(C)C)N(C)C31 (stereo not drawn) | 1.81%
30 | O=C(O)CC(SCC(=O)Nc1ccccc1)C(=O)O (stereo not drawn) | 23%
31 | COCCn1c(SCC(=O)N(C)C2CCS(=O)(=O)C2)nc2ccccc2c1=O (stereo not drawn) | -12.1%
32 | C[n+]1c(-c2ccccc2)cc(-c2ccc(Cl)cc2)cc1-c1ccccc1.[O-][Cl+3]([O-])([O-])[O-] | -84.1%
33 | O=C(CNC(=O)N1CC(=O)Nc2ccccc21)NCc1cccc(Cl)c1 | 12.8%
34 | O=C(CN1CCN(Cc2ccccc2)CC1)Nc1ccc(Br)cc1 | -71.9%
35 | COc1ccc(NC(=O)CN2CCC(NC(=O)c3ccc(OC)cc3)CC2)cc1 | -51.1%
36 | Cc1ccc(N2CC(C(=O)Nc3ccccc3C(=O)NC3CCCCC3)CC2=O)cc1 (stereo not drawn) | -5.81%
37 | C/C(=N/N1CCN(Cc2ccccc2)CC1)c1ccc(Br)cc1 | -19.9%
38 | O=C(COC(=O)c1ccc2ncsc2c1)NCc1cccc(Cl)c1 | -11.2%
39 | CN(C)c1ccc(N2C(=NC(=O)C3CCCO3)SC3CS(=O)(=O)CC32)cc1 (stereo not drawn) | 11.1%
40 | COc1ccc(C)cc1S(=O)(=O)N(CC(=O)O)c1ccc(C)cc1 | 5.39%
41 | CCN(CC(=O)Nc1ccc(OC)c(OC)c1)CC(=O)Nc1ccccc1C(F)(F)F | -0.147%
42 | O=C(CN1CCN(Cc2ccccc2)CC1)Nc1ccc(Cl)cc1 | -68.4%
